# Records with an inconclusive call do not appear. Entries that show only a call come without a potency. Activity calls are given as the source filed them. Unless noted, the call rests on the fitted dose curve; in most records, active means well fitted curve in the direction sought with a large enough effect; inconclusive means small, poorly fitted or top-dose-only effect, or another doubt; inactive means no such curve, though single readings can be large; an effect the other way counts as inactive or inconclusive.
# Assays:
# [1] = AP1 Signaling Pathway (AID 357; active means well fitted curve in either direction with a large enough effect, not every such curve was filed as active;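 further: ME-180 reporter cells stimulated with EGF at its EC50 level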); conditions: ME-180 AP-1-bla reporter, EGF-induced, beta-lactamase ratio, 5 h; at 38 µM (top of the series)
# Method in brief: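 A ratiometric CCF4 readout (405 nm excitation; 460 and 530 nm emission) quantified AP-1-driven beta-lactamase in ME-180 cells after 5 h with compound and EC50 EGF; AC50 values were derived for activators and inhibitors.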
# [2] = biological target: Cytochrome P450 1A2 (Homo sapiens) (UniProt P05177); experiment: p450-cyp1a2 (AID 410; calls by dose curve; further: potency means the concentration at half of the fitted maximal effect)
# Method in brief: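 O-Demethylation of luciferin 6' methyl ether by human CYP1A2 is monitored as luciferase luminescence. Substrate sits at Km (100uM); enzyme is 20nM. Values are scaled to 57 uM furafylline as maximal inhibition.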
# [3] = NFAT Signaling Pathway (AID 444; active means well fitted curve in either direction with a large enough effect, not every such curve was filed as active;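 further: carbachol stimulus at about its EC50 of 1 µM final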); conditions: Jurkat NFAT-bla M1, carbachol, beta-lactamase ratio, 5 h; at 38 µM (top of the series)
# Method in brief: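 Jurkat cells carrying an NFAT-driven β-lactamase reporter and co-transfected muscarinic M1 receptor were treated with compound plus carbachol (1 uM final, an EC50 level) for 5 h at 37 °C. CCF4 loading followed for 1 h at RT; 460/530 nm ratio gave %activity.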
# [4] = Stat Signaling Pathway (AID 446; active means well fitted curve in either direction with a large enough effect, not every such curve was filed as active;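 further: ME-180 cervical cancer cells given 40 pM IL-6 alongside compound; SIE-controlled beta-lactamase reporter measured as 460/530 nm FRET emission ratio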); conditions: ME-180 (cervical carcinoma) SIE beta-lactamase reporter, IL-6 stimulated, 5 h; at 38 µM (top of the series)
# Method in brief: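 Overnight-plated ME-180 cells bearing a STAT Inducible Element beta-lactamase reporter; 5 h co-exposure to compound and 40 pM IL-6; values normalized to 300 pM IL-6 and 125 nM JAK inhibitor controls.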
# [5] = biological target: Glucocorticoid receptor (Homo sapiens) (UniProt P04150); experiment: GR-GFP Redistribution (AID 450;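 active means compounds whose dose series gives a full or clear partial fitted curve of increased nuclear translocation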; further: potency means the concentration at half of the fitted maximal effect); conditions: U2OS GR-GFP nuclear translocation, laser cytometry, 2 h
# [6] = biological target: Glucocorticoid receptor (Homo sapiens) (UniProt P04150); experiment: GR-EFC Redistribution (AID 451; calls by dose curve; further: potency means the concentration at half of the fitted maximal effect); conditions: CHO-K1 GR-EFC translocation, beta-gal luminescence, 2 h
# Method in brief: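 CHO-K1 cells stably expressing nuclear-localized β-gal enzyme acceptor and GR fused C-terminally to the enzyme donor fragment; ligand-driven nuclear translocation restores β-gal by complementation. Compounds titrated up to 46 uM final, 2 h at 37 °C; luminescence read.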
# [7] = biological target: Mitogen-activated protein kinase 10 (Mus musculus) (UniProt Q61831); experiment: JNK3 AlphaScreen Assay (AID 530; active means well fitted curve in either direction with a large enough effect, not every such curve was filed as active;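 further: kinase came from lysate of stimulated human HepG2 cells; signal reports phosphorylation of biotinylated GST-cJun 1-79 at Ser73 with 10 µM ATP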)
# Method in brief: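 Phosphorylation of biotinylated GST-cJun(1-79) at Ser73 is measured by AlphaScreen proximity luminescence. Enzyme is JNK3 in HepG2 lysates activated with interleukin-1beta and tumor necrosis factor alpha; ATP is 10 uM final.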
# [8] = biological target: 3',5'-cyclic-AMP phosphodiesterase 4B (Homo sapiens) (UniProt Q07343); experiment: qHTS Assay for Inhibitors of PDE-IV (AID 607; active means well fitted activation curve with a large enough effect in the main read-out, with a control signal flat, not every such curve was filed as active)
# Method in brief: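 Live HEK293 cells with a modified cyclic nucleotide-gated (CNG) channel report intracellular cAMP via membrane-potential dye fluorescence (ex 535/em 590 nm). Endogenous PDE-IV was targeted. Compounds were tested at up to 22.9 uM final; RO 20-1724 100 uM served as control.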
# [9] = biological target: Guanine nucleotide-binding protein G(i) subunit alpha-1 (Homo sapiens) (UniProt P63096); experiment: qHTS Assay for Inhibitors of RGS12 GoLoco Motif Activity (Green Fluorophore) (AID 879);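 further: negative values mean loss of peptide binding seen as reduced polarization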
# Method in brief: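 A drop in FITC polarization marked displacement of the FITC-tagged RGS12 GoLoco peptide (10 nM) from Gαi1 (50 nM). Compounds were incubated 10 min at room temperature in Tris pH 7.5 buffer containing 150 mM NaCl, 0.1 mM GDP and 0.05% NP40; unlabeled peptide titration served as control.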
# [10] = biological target: Cytochrome P450 3A4 (Homo sapiens) (UniProt P08684); experiment: qHTS Assay for Activators of Cytochrome P450 3A4 (AID 885); further: nearly all actives have a fitted effect of over 65% in size
# Method in brief: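 Using 20nM recombinant human CYP3A4 in potassium phosphate (200mM), substrate Luciferin-PPXE at 25uM, luminescent luciferin detection followed a 60-min RT NADPH reaction; data scaled to 57 uM ketoconazole.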
# [11] = qHTS Assay for Identification of Small Molecule Antagonists for Thrombopoietin (TPO) Signaling Pathway (AID 918); conditions: TPO-dependent cell signaling reporter, antagonist mode; further: potency means the concentration at half of the fitted maximal effect; nearly all actives have a fitted effect of over 60% in size
# Method in brief: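 Inhibitors of TPO signaling are sought by stimulating IL-3-starved murine Ba/F3 cells (human TPO receptor, Glycoprotein IIb-driven luciferase) with TPO at its EC50 of 26 pM alongside compound. After 24 hrs at 37 C, reporter luminescence is measured.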
# [12] = biological target: Muscarinic acetylcholine receptor M1 (Rattus norvegicus) (UniProt P08482); experiment: qHTS Assay for Antagonists of Acetylcholine Muscarinic M1 Receptor: Kinetic Measurement of Intracellular Calcium Response (AID 943);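 further: Fluo-4 calcium signal as peak divided by basal fluorescence over 4 min; nearly all actives have a fitted effect of over 75% in size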
# Method in brief: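 Antagonism is measured as inhibition of the carbachol-evoked calcium rise in CHO cells transfected with rat M1. Cells are dye-loaded, exposed to compound for 10 min, then stimulated with 100 nM carbachol (EC80).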
# [13] = biological target: Pyruvate kinase PKM (Homo sapiens) (UniProt P14618); experiment: qHTS Assay for Activators of Human Muscle Pyruvate Kinase (AID 954; active means well fitted curve in the direction sought with a large enough effect, not every such curve was filed as active)
# Method in brief: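 Screening used highly purified human pyruvate kinase M2 under submaximal activity, with PEP at its Km and ADP below Km. After an hour at room temperature, ATP was read by luciferase luminescence.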
# [14] = biological target: Pyruvate kinase (Leishmania mexicana) (UniProt Q27686); experiment: qHTS Validation Assay for Activators of Leishmania Mexicana Pyruvate Kinase (AID 959)
# Method in brief: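 Pyruvate kinase activity of E451W LmPYK (0.2 nM) was followed as ATP output after 1 h at room temperature with 0.5 mM PEP and 0.1 mM ADP, detected by PKLight luminescence.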
# [15] = biological target: Alpha-galactosidase A (Homo sapiens) (UniProt P06280); experiment: Counterscreen for Glucocerebrosidase Inhibitors: qHTS Assay for Human alpha-Galactosidase at pH 4.5 (AID 992)
# Method in brief: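 Each compound is preincubated briefly with 2 nM enzyme before substrate addition (80 uM); plates then sit 20 min at ambient temperature, are quenched with 1M NaOH/1M glycine, and read fluorometrically.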
# [16] = biological target: alpha-glucosidase (Oryza sativa, rice) (UniProt Q653V4); experiment: Counterscreen for Glucocerebrosidase Inhibitors: qHTS Assay for Rice alpha-Glucosidase at pH 5.0 (AID 997)
# Method in brief: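 Endpoint fluorogenic assay at pH 5.0: compounds (0.7 nM to 77 uM) titrated against 4 nM rice enzyme and 400 uM 4-MU-alpha-glucoside for 20 min at room temperature; NaOH/glycine stop, read ex 365/em 440 nm, Hill-fitted AC50.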
# [17] = qHTS Assay for Lipid Storage Modulators (AID 1519; calls by dose curve); conditions: Drosophila S3 cells, BODIPY lipid droplet/cell ratio, laser cytometry, cells loaded with oleic acid
# Method in brief: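 Cells seeded at 5,000 per well were treated with compounds over a concentration series and loaded with oleic acid (400 uM, as added). Lipid droplet fluorescence (488 nm excitation, 500-530 nm channel) was read by laser-scanning cytometry and normalized to 20 uM Triacsin C.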
# [18] = biological target: DNA repair nuclease/redox regulator APEX1 (Homo sapiens) (UniProt P27695); experiment: qHTS Validation Assay for Inhibitors of the Human Apurinic/apyrimidinic Endonuclease 1 (APE1) (AID 1705;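 further: TAMRA fluorescence gain over two minutes as APE1 cuts a quenched THF abasic duplex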)
# Method in brief: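 Endonuclease activity of human APE1 is followed as dequenching when the enzyme incises a tetrahydrofuran abasic site in a short duplex labelled 5'-TAMRA/3'-BHQ-2 (50 nM final), after 15 min enzyme–compound preincubation at room temperature.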
# Sequence of Glucocorticoid receptor (Homo sapiens) (P04150 whole entry, looked up, the tested form may be a part): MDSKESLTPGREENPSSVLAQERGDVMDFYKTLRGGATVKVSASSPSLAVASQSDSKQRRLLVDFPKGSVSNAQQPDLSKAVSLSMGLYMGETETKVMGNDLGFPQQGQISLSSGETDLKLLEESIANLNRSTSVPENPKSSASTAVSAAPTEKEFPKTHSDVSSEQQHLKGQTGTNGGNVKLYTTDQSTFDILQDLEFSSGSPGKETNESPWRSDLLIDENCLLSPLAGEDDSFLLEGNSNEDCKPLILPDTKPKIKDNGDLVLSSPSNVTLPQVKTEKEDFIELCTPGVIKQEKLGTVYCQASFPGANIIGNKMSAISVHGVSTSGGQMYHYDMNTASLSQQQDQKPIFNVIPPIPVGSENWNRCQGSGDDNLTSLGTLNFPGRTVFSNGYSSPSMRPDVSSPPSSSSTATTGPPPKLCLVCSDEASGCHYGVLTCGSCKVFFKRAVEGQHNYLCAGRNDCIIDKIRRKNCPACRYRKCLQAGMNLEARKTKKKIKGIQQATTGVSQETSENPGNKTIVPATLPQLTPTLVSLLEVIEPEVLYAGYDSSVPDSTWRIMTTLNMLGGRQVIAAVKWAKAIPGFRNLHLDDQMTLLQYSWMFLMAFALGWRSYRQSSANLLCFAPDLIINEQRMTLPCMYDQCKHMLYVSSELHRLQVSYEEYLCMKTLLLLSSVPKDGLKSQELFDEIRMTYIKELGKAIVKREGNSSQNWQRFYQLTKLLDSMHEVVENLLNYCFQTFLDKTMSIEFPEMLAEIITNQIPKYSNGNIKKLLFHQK
# Sequence of Alpha-galactosidase A (Homo sapiens) (P06280 whole entry, looked up): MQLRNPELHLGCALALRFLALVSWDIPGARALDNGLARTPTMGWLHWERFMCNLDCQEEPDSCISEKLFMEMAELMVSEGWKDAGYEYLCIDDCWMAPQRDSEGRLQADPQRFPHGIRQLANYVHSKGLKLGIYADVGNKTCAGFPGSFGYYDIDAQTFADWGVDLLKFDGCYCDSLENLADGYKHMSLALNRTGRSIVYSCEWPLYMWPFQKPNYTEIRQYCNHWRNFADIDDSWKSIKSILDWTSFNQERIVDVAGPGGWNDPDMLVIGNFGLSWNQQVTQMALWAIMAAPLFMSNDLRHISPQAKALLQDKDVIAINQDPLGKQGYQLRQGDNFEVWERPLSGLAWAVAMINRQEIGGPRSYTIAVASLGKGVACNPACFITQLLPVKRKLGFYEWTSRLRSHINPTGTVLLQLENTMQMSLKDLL
# Sequence of DNA repair nuclease/redox regulator APEX1 (Homo sapiens) (P27695 whole entry, looked up): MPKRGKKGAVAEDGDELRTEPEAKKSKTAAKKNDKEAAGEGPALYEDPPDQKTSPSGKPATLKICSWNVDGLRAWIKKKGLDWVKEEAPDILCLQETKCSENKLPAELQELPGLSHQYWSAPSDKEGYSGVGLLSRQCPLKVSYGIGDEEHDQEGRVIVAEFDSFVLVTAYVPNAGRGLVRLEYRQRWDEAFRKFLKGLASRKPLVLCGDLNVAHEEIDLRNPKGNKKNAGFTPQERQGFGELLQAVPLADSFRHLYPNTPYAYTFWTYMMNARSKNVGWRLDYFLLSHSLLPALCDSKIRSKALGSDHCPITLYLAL
# Sequence of Pyruvate kinase (Leishmania mexicana) (Q27686 2-499 E452W): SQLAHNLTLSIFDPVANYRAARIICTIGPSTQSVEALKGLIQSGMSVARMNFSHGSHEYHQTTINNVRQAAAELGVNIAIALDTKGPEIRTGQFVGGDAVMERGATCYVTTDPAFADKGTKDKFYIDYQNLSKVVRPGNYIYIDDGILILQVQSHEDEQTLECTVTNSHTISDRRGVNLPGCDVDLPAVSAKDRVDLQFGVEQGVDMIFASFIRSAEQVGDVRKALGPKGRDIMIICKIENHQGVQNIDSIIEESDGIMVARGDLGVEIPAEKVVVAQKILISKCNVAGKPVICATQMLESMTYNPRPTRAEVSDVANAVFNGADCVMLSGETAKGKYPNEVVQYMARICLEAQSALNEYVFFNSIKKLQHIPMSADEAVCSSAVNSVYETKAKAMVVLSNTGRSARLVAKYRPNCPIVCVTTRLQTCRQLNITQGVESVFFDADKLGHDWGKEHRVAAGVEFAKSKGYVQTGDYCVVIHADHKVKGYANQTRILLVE
# Sequence of Pyruvate kinase PKM (Homo sapiens) (P14618 whole entry, looked up): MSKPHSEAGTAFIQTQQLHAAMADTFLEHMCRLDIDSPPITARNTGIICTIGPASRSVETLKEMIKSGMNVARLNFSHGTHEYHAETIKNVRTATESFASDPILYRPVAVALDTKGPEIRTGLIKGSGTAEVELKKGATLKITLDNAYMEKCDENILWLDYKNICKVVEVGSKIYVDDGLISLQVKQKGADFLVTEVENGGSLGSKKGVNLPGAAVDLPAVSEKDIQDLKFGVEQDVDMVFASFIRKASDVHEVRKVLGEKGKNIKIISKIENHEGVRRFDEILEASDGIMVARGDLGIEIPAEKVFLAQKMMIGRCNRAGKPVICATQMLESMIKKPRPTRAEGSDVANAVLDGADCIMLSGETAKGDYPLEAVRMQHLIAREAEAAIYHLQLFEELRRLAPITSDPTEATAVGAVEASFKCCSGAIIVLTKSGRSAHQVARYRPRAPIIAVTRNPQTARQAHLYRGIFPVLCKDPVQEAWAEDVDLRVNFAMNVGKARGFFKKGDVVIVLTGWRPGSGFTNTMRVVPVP
# Sequence of 3',5'-cyclic-AMP phosphodiesterase 4B (Homo sapiens) (Q07343 whole entry, looked up): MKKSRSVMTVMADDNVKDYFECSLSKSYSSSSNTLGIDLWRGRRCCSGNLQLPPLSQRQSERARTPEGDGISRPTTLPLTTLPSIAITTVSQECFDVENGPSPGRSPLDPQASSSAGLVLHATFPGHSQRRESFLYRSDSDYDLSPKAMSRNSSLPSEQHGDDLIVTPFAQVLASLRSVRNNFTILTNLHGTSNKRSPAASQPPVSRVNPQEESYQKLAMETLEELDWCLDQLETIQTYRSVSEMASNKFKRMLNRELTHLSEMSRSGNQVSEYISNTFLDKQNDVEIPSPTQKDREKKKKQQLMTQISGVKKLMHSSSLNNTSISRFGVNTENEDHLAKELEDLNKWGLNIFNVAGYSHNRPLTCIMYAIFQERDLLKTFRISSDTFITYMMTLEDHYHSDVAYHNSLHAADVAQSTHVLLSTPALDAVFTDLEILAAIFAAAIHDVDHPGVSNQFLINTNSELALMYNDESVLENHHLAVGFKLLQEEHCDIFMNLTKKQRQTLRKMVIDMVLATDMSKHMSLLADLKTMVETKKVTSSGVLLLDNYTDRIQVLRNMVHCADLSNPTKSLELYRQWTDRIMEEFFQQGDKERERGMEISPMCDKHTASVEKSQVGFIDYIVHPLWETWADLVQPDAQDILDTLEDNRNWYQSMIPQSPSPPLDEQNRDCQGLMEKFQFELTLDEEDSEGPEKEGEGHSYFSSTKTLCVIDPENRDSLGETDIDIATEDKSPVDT
# Sequence of Muscarinic acetylcholine receptor M1 (Rattus norvegicus) (P08482 whole entry, looked up): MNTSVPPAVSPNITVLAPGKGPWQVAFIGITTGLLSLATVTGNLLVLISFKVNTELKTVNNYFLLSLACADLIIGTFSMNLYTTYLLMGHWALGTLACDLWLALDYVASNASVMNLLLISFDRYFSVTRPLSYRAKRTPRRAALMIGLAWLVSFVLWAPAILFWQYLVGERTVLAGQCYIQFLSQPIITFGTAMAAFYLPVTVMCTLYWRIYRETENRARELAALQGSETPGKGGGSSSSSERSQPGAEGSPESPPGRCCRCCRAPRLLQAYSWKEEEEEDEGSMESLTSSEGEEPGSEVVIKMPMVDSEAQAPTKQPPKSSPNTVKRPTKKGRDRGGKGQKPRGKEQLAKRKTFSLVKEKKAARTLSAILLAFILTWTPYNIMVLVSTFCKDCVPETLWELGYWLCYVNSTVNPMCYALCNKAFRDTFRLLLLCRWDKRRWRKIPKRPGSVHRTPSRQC
# Sequence of Guanine nucleotide-binding protein G(i) subunit alpha-1 (Homo sapiens) (P63096 whole entry, looked up): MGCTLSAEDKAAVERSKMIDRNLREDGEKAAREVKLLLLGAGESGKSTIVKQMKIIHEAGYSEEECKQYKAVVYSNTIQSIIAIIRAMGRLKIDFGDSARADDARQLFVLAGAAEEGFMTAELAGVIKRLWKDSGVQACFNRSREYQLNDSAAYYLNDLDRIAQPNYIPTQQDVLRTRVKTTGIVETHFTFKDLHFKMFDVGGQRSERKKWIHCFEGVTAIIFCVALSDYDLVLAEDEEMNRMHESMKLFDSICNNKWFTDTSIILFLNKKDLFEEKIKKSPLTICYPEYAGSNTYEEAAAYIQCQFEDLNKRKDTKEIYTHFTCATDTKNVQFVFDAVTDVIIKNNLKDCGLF
# Sequence of Cytochrome P450 1A2 (Homo sapiens) (P05177 whole entry, looked up): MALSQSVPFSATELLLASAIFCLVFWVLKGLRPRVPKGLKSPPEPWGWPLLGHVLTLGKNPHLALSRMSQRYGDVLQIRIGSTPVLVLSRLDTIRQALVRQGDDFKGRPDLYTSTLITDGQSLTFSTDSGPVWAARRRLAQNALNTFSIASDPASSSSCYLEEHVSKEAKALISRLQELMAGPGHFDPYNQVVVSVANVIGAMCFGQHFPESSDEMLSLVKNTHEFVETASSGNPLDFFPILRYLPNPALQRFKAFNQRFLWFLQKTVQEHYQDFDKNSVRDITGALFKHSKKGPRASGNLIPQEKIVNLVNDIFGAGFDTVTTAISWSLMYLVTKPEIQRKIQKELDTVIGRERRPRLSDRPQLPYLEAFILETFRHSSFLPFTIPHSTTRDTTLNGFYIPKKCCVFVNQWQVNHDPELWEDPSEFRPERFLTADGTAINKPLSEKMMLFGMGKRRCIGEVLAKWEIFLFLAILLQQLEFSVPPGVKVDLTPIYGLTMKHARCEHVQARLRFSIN
smiles,measurement,setting,value
S=C(Nc1ccccc1)Nc1nccs1,"activity change, negative = inhibition",[1],-16.9% (inactive)
same,Potency,[2],0.794 µM (active)
same,"activity change, negative = inhibition",[3],0.515% (inactive)
same,"activity, negative = inhibition",[4],11.6% (inactive)
same,Potency,[5],> 46 µM (inactive)
same,Potency,[6],> 46 µM (inactive)
same,Potency,[7],inactive
same,Potency,[8],inactive
same,outcome,[9],inactive
same,Potency,[10],inactive
same,Potency,[11],20 µM (active)
same,Potency,[12],inactive
same,outcome,[13],inactive
same,Potency,[14],inactive
same,outcome,[15],inactive
same,outcome,[16],inactive
same,"activity change, negative = inhibition",[17]; at 57.5 µM (top of the series),-0.0683% (inactive)
same,max response,[17]; measured here: cell count channel max response,-12.9%
same,max response,[17]; measured here: lipid channel max response,-14.9%
same,Potency,[18],inactive

# From PubChem BioAssay (NCATS)
